Screens as filed in PubChem.
CD40 NFkB inh – CD40 pathway inhibition in BL2 cells; AID 1053188; inhibition, % at 10 µM; 0.94% of 83,000 active; BL2 NF-kB luciferase reporter, CD40L-induced, 4 h;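 active = mean inhibition of at least 50% with a set share of replicates also reaching that level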;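 note: 0% = neutral control wells and 100% = IKK inhibitor VII at 50 µM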
* hit, by the source's call; [ ] = remark or other dose. The sample as a whole holds a higher share of hits than the screen did.

SMILES	CD40 NFkB inh
Cc1noc(C)c1S(=O)(=O)Nc1ccc2c(c1)C(=O)N([C@H](C)CO)C[C@H](C)[C@@H](CN(C)C(=O)Nc1cccc3ccccc13)OCCCC[C@@H](C)O2	0.4[25 µM]
CC1CC(Nc2ccccc2)c2ccccc2N1C(=O)c1cccnc1 (stereo not given)	3.3
O=C(NC(=O)c1ccccc1)Nc1ccccn1	108.1*
O=C(COC(=O)c1cccs1)c1ccc2ccccc2c1	-83.3
C[C@H](CO)N1C[C@H](C)[C@H](CN(C)CC2CC2)Oc2ccc(NS(C)(=O)=O)cc2CC1=O	-7.3
CC(=O)C1CCC2C3CCC4CC(OC(=O)CCC(=O)O)CCC4(C)C3C(=O)CC12C (stereo not given)	10.9
C[C@@H]1CN(C)C(=O)c2cc(N)ccc2O[C@H]1CN(C)C(=O)OC(C)(C)C	0.3
O=C(Cc1ccncc1)Nc1ccc2c(c1)[C@@H]1C[C@@H](CC(=O)N3CCc4ccccc4C3)O[C@@H](CO)[C@@H]1O2	7.6[25 µM]
COc1ccc(-c2ccc(C3[C@@H]4CN(Cc5cccc(OC)c5)C[C@H]3N4)cc2)cc1 (stereo not given in full)	2.8
C/C=C/c1ccc([C@H]2[C@@H](CO)N(S(=O)(=O)CC)[C@@H]2CN(C)C(=O)CC)cc1	-6.8[25 µM]
CCN(CC)c1ccc(C(=O)O)cc1	-1.7
CN(C[C@H]1N[C@@H](CO)[C@H]1c1ccc(-c2cccnc2)cc1)C(=O)CC1CC1	4.7[25 µM]
Cc1ccc(S(=O)(=O)C=CS(=O)(=O)c2ccc(C)cc2)cc1	101.0*
O=C(COC(=O)c1ccccc1-c1ccccc1[N+](=O)[O-])c1ccccc1	-11.7
O=C(c1ccc(F)cc1)N1C[C@H]2[C@@H](c3ccccc31)[C@@H](CO)N2C(=O)c1ccccc1	-54.8
c1cncc(-c2ccc(C3[C@H]4CNC[C@@H]3N4Cc3ccc4c(c3)OCO4)cc2)c1 (stereo not given in full)	-10.8[25 µM]
CC(=NNc1nc2ccccc2o1)c1cc2ccccc2cn1	-10.3
COC(=O)CCNS(=O)(=O)c1ccc2ccccc2c1	10.0
O=C(O)CCC(=O)c1ccc2c(c1)OCCO2	-12.7
CN(C[C@H]1N[C@H](CO)[C@H]1c1ccc(-c2cccc(F)c2)cc1)S(C)(=O)=O	-18.7[25 µM]
CCC(=O)N1Cc2cc(C(=O)N3CCCCC3)nc(-c3cccc(-c4cccnc4)c3)c2[C@H]1CCO	1.1[25 µM]
CN1C(=O)c2cc(NC(=O)c3cccc(C(F)(F)F)c3)ccc2OC[C@H]2O[C@@H](CC(=O)NCCN3CCCC3)CC[C@H]21	0.1[25 µM]
N#C[C@@H]1[C@H](c2ccccc2-c2ccccc2)[C@H](CO)N1C(=O)Cc1ccncc1	10.1[25 µM]
COc1ccc(-c2ccc([C@@H]3[C@H](C#N)N(C(=O)c4cccc(F)c4)[C@H]3CO)cc2)cc1	20.0[25 µM]
OCC[n+]1ccc(/C=C/c2c[nH]c3ccccc23)cc1	4.6
SMILES	CD40 NFkB inh
O=C(O)c1ccc([N+](=O)[O-])cc1	6.4
CN1C(=O)c2cc(NC(=O)Nc3ccccc3F)ccc2OC[C@H]2O[C@@H](CC(=O)NCCc3ccncc3)CC[C@H]21	-11.5[25 µM]
COc1ccc(C(=O)Nc2ccc3c(c2)C(=O)N(C)[C@@H]2CC[C@H](CC(=O)NCC4CC4)O[C@H]2CO3)cc1	-18.2[25 µM]
Nc1nc(N)c2cc(CNc3ccc(Cl)c(Cl)c3)ccc2n1	91.6*
N#C[C@@H]1[C@H](c2ccc(C3=CCCC3)cc2)[C@@H](CO)N1c1nc(-c2ccccc2)cs1	-2.3[25 µM]
O=C(Nc1ccccn1)c1ccc(C(=O)c2ccccc2)cc1	-13.0
COc1cccc(S(=O)(=O)N2[C@@H]3CNC[C@H]2C3c2ccc(-c3ccc(C(=O)N(C)C)cc3)cc2)c1 (stereo not given in full)	-5.9[25 µM]
CC(C)(C)S(=O)N1Cc2cc(C(=O)NCc3ccc(Oc4ccccc4)cc3)nc(-c3cccc(C#CCC4CCCC4)c3)c2[C@@H]1CCO (stereo not given in full)	14.5[25 µM]
N#C[C@@H]1[C@H](c2ccc(C#CC3CCCC3)cc2)[C@H](CO)N1C(=O)Nc1ccc(F)cc1	0.1
O=C(Nc1cc(F)ccc1F)N1C[C@@H]2[C@H](c3ccccc31)[C@H](CO)N2Cc1cccnc1	-20.2[25 µM]
O=C(CN1C(=O)c2ccccc2S1(=O)=O)Nc1ncc(Cl)cc1Cl	56.3*
CCOC(=O)c1cc2c(ccn2C)n1CC(=O)N(C)C	2.5
Nc1nc2ccccc2cc1S(=O)(=O)c1ccccc1	6.3
CN1c2ccc(C3=CCCCC3)cc2[C@@H]2[C@@H](CCN2C(=O)C2CC2)[C@H]1CO	-21.7
O=C1S/C(=C\c2ccc(N3CCOCC3)o2)C(=O)N1Cc1ccc(F)cc1	82.5*
N#C[C@H]1[C@H](c2ccc(-c3cccc(F)c3)cc2)[C@H](CO)N1C(=O)NC1CCCC1	52.0*[25 µM]
Cc1noc(C)c1NC(=O)N(C)C[C@H]1OCc2cnnn2CCCC(=O)N([C@@H](C)CO)C[C@@H]1C	0.5[25 µM]
O=S(=O)(Nc1cccc2cccnc12)c1ccc(S(=O)(=O)N2CCCC2)cc1	76.0*
Cc1cc(N2CCN(C)CC2)ccc1NC(=O)c1ccc(-c2ccc(Cl)cc2)o1	63.5*
O=C(NCC[C@H]1CC[C@@H](NC(=O)c2ccccc2F)[C@H](CO)O1)c1cnccn1	-0.9[25 µM]
CCS(=O)(=O)N1CC2(CN(C(=O)NC(C)C)[C@H](CO)c3c2c2ccc(OC)cc2n3C)C1	-3.5[25 µM]
C[C@H](CO)N1C[C@H](C)[C@H](CN(C)S(=O)(=O)c2cn(C)cn2)OCc2cn(nn2)CCCC1=O	11.0[25 µM]
